Test results: PubChem BioAssay (NCATS)
Results filed as inconclusive are left out. Where a call stands in place of a potency, no number is given. Activity calls are given as the source filed them. The call rests on the fitted dose curve; in most records, active means well fitted cell-killing curve with a large enough effect; inconclusive means small, poorly fitted or top-dose-only effect; inactive means flat fitted curve, though single readings scatter.
Potency means the concentration at half of the fitted maximal effect.

Assay: Cell Viability - LYMP2-021 (AID 974);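 further: compound exposure lasts 24 hours at 37 °C; nearly all actives have a fitted effect of over 55% in size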
Details: LYMP2-021 lymphoblastoid cells viability; series mostly up to 92.2 µM
In short: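 Plate 2500 lymphoblastoid cells per well and incubate 5 hr at 37 C. Add compounds over a concentration range and incubate 24 hr at 37 C. Add CellTiter-Glo, wait 30 min at room temperature, read luminescence.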
For `CCCN(CCC)C(=O)SCC`, the Potency was “inactive”. For `COc1ccc2nc(N)sc2c1`, the Potency was “inactive”. For `ClCCCl`, the Potency was “inactive”. With `CCC(O)OC(O)CC` (stereo unspecified) the Potency was “inactive”. In the case of `C=Cc1ccccc1Cl`, the Potency is reported as “inactive”. For `c1ccc2c(c1)c1cccc3ccc4cccc2c4c31`, the Potency was “inactive”. In the case of `Cc1cccc([N+](=O)[O-])c1C`, the Potency is reported as “inactive”. With `CCCCCCCCO` the Potency was “inactive”. For `CC(C)=CCCC(C)CCO` (stereo unspecified), the Potency was “inactive”. In the case of `O=[N+]([O-])c1cccc(Cl)c1Cl`, the Potency is reported as “inactive”. With `CCO[Si](CCCN)(OCC)OCC` the Potency was “inactive”. In the case of `Clc1cc(Cl)c(Cl)cc1Cl`, the Potency is reported as “inactive”. With `CCO` the Potency was “inactive”. For `C=CC(=O)OCCOCCOCCOCCOC(=O)C=C`, the Potency was 15.8 µM (active). For `Clc1cc(Cl)c(Cl)c(Cl)c1Cl`, the Potency was “inactive”. With `CCCCC(CC)CN` (stereo unspecified) the Potency was “inactive”. With `O=NO` the Potency was “inactive”. With `c1ccc2c(c1)[nH]c1ccccc12` the Potency was “inactive”. For `OCCNCCO`, the Potency was “inactive”. For `Nc1ccc(Cl)cc1Cl`, the Potency was “inactive”. For `CCC(C)c1ccccc1O` (stereo unspecified), the Potency was “inactive”. In the case of `CC1=CC(C)(C)Nc2ccccc21`, the Potency is reported as “inactive”. In the case of `CN(C)C=O`, the Potency is reported as “inactive”. For `Cc1ccc(N)c([N+](=O)[O-])c1`, the Potency was “inactive”. For `CCCCOCCO`, the Potency was “inactive”. With `CC(=O)OC/C=C(\C)CCC=C(C)C` the Potency was “inactive”.
